JMJD2A Tudor: qHTS Assay for Inhibitors of JMJD2A-Tudor Domain; Lysine-specific demethylase 4A (Homo sapiens), O75164; AlphaScreen JMJD2A-Tudor / H3K4me3 peptide binding; Potency, µM (top dose mostly 114 µM), hits mostly inhibitors; 390,000 compounds, 4.4% hits; also: nearly all actives have a fitted effect of over 50% in size
L3MBTL1 block: qHTS Assay for the Inhibitors of L3MBTL1; Lethal(3)malignant brain tumor-like protein 1 (Homo sapiens), Q9Y468; AlphaScreen L3MBTL1–H3K9me1 peptide binding; Potency, µM (doses to about 57.1 µM), actives largely listed as inhibitors; 230,000 compounds, 0.66% hits; also: nearly all actives have a fitted effect of over 60% in size
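AlphaScreen proximity signal between nickel-chelate acceptor and streptavidin donor beads (final 10 ug/mL) reports binding of 50 nM L3MBTL1 to 75 nM biotin-H3 K9me1 peptide; complex incubated with compounds 30 min at room temperature; cefsulodin titration as control.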
HP1b chromo inh: HTS for Inhibitors of HP1-beta Chromodomain Interactions with Methylated Histone Tails; Chromobox protein homolog 1 (Homo sapiens), P83916; AlphaScreen HP1-beta / biotin-H3K9me3 peptide binding; Potency, µM (doses to about 114 µM), usual class: inhibitors; 390,000 compounds, 0.56% hits; AID 540317, 2011; also: nearly all actives have a fitted effect of over 70% in size
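HP1-beta protein (50 nM final) preincubated 30 min at room temperature with biotinylated H3(1-18)K9me3 peptide (50 nM) in PBS pH 7.4, 0.01% Tween-20, then compound added for 30 min. AlphaScreen streptavidin donor/nickel chelate acceptor beads (10 ug/mL final), 30 min dark, luminescence read.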
BAZ2B block: qHTS Assay for Inhibitors of BAZ2B. Bromodomain adjacent to zinc finger domain protein 2B (Homo sapiens), Q9UIF8. AlphaScreen BAZ2B-H3K14Ac peptide displacement. Potency, µM (top dose mostly 114 µM), usual class: inhibitors. AID 504333, 2011. 360,000 compounds, 4.4% hits; also: nearly all actives have a fitted effect of over 60% in size
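Protein-peptide AlphaScreen: BAZ2B 50 nM, b-H3K14Ac 50 nM, 1x PBS pH 7.4 + 0.01% Tween-20. Preincubation 30 min RT; cpd 30 min RT (top 110 uM); beads 20 min RT, light-protected.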
G9a inh: qHTS Assay for Inhibitors of Histone Lysine Methyltransferase G9a; Histone-lysine N-methyltransferase EHMT2 (Homo sapiens), Q96KQ7; G9a H3K9 monomethylation, AlphaScreen, 2 h; Potency, µM (series often up to 102 µM), usual class: inhibitors; 350,000 compounds, 8.8% hits; also: nearly all actives have a fitted effect of over 75% in size
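Readings reflect AlphaScreen signal from monomethyl-H3K9 antibody detection. HMT at 20 nM; substrate b-H3K9 500 nM; cofactor SAM 20 uM; 2 h RT reaction; compounds tested as titrations in qHTS with 15 min preincubation.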
Hits are given with their value; 0 = inactive; ? = inconclusive; - = not tested or not shown; [ ] = another dose, or the depositor's remark. An excerpt weighted towards active compounds, which were near 11% of everything screened. Calls follow the shape of the dose curve; as a rule, active = well fitted inhibition curve with a large enough effect; inconclusive = small, poorly fitted or top-dose-only effect; inactive = no such curve, though single readings can be large or run the other way.

SMILES | JMJD2A Tudor | L3MBTL1 block | HP1b chromo inh | BAZ2B block | G9a inh
O=C(CSc1nc2c(sc3ccccc32)c(=O)n1CCCC(=O)NC1CCCC1)Nc1ccc(F)cc1 | 0 | - | 0 | 0 | 0
CN1C(=O)/C(=C\c2cccc(OCc3ccccc3)c2)SC1=S | 0 | - | 0 | ? | 0
COc1cccc(CNCc2cccnc2)c1OCc1ccccc1 | 0 | 0 | 0 | ? | 79µM
CCOC(=O)C1CCN(C(=O)Cn2nc(CC)n3cccc3c2=O)CC1 | ? | - | 0 | 0 | 0
Cc1cc2c(c(=O)n1Cc1cccnc1)C(c1ccccc1)C(C#N)=C(N)O2 (centres undefined) | 0 | 0 | 0 | 0 | 0[2.33 µM]
COc1ccc(OC)c(N=C(C)C2=C(O)COC2=O)c1 | 0 | - | 0 | 0 | 3.5µM
CCCN1Cc2cccc(C(=O)Nc3ccc(C(C)=O)cc3)c2C1=O | 0 | - | 0 | - | 0
O=[N+]([O-])c1cc(C(F)(F)F)cc([N+](=O)[O-])c1NCCNC(=S)Nc1cccc(F)c1 | 40µM | ? | 0 | 18µM | ?
COc1ccc(NC(=O)CCc2nc3c(C)nn(-c4ccc(C)cc4)c3n(C)c2=O)c(OC)c1 | 0 | - | 0 | 0 | 0[12.7 µM]
CCNc1ncc2nc(CCc3ccccc3)c(=O)n(C[C@H]3CCCO3)c2n1 | - | - | - | - | 0[0.501 µM]
Cc1cc(C)c(CSc2ncc(-c3ccc([N+](=O)[O-])cc3)[nH]2)c(C)c1 | ? | 0 | ? | 10µM | ?
CCOC(=O)N1CCC(NC(=O)c2ccc3c(c2)N(Cc2cc(C)ccc2C)C(=O)c2ccccc2S3(=O)=O)CC1 | 0 | - | 0 | 0 | 0
CC1CC(C)(C)CC2(C1)NC(=O)N(CC(=O)N1CCN(Cc3ccc(C#N)cc3)CC1)C2=O (centres undefined) | 0 | 0 | 0 | 0 | 50µM
CCS(=O)(=O)c1nc(NC(C)=O)n[nH]1 | 0[11.4 µM] | 0 | 0 | 50µM | 5.6µM
O=C(CSc1ncn[nH]1)N1CCCCC1 | 0 | - | 0 | 0 | -
COc1ccc(C(=O)Oc2cccc3cccnc23)cc1[N+](=O)[O-] | ? | ? | 0 | 14µM | 0
COc1ccc(N2CC(C(=O)Nc3ccccc3N3CCCC3)CC2=O)c(OC)c1 (centres undefined) | 0 | 0 | 0 | 0 | 50µM
O=C(COC(=O)c1ccc(C(F)(F)F)cc1)Nc1cccc(S(=O)(=O)N2CCCCC2)c1 | 0 | 0 | 0 | 0 | 10µM
CCc1cccc(CC)c1NC(=O)CNCc1cccs1 | 25µM | - | 71µM | 56µM | 35µM
Cc1[nH]c2ccc(-c3nnc(SCC(=O)c4ccc(F)cc4)o3)cc2c1C | 0 | 0 | 0 | 0 | ?
Cc1cc(-c2ccccc2)nc(N/N=C/c2ccccc2)n1 | 0 | - | 0 | 0 | 0
CN(C1=C(N2CCCCC2)C(=O)c2ccccc2C1=O)c1ccccc1 | 4µM | - | ? | 2.8µM | 3.5µM
CN(C)c1ccc(Nc2ccc([N+](=O)[O-])cn2)cc1 | ? | 0 | 0 | ? | -
CN(Cc1ccco1)c1ncnc2ccc(-c3cccc(Cl)c3)cc12 | - | 0 | - | 0 | 0[12.7 µM]
O=C(c1ccco1)N1CCN(S(=O)(=O)c2ccc(Oc3ccccc3)cc2)CC1 | 0 | 0 | 0 | 0 | 35µM
SMILES | JMJD2A Tudor | L3MBTL1 block | HP1b chromo inh | BAZ2B block | G9a inh
Cn1c(C(=O)NCCN2CCc3ccccc3C2)cc2c(=O)n(C)c3ccccc3c21 | 0 | 0 | 0 | 0 | 45µM
Cc1ccc2nc(CSc3nnc(NC(=O)COc4ccccc4F)s3)cc(=O)n2c1 | 0 | - | 0 | 0 | 0
COc1ccc(OCC(=O)Nc2cc(-c3nc4ccccc4o3)ccc2Cl)cc1 | 0 | - | 0 | 0 | 0
CCOC(=O)c1c(NC(=O)c2cc(-c3cccc(OC)c3)on2)sc2c1CCCC2 | 0 | - | ? | 0 | 8.91µM
Cc1cc2c(NC(=O)Nc3ccc(F)cc3)cccc2nn1 | 0 | 0 | 0 | 0 | 50µM
Cc1ccc2oc(=O)cc(CN3CCN(Cc4ccccc4)CC3)c2c1 | 0 | - | 0 | 0 | 50.1µM
COc1ccc(-c2csc3ncnc(N4CCN(C(=O)c5ccco5)CC4)c23)cc1 | 0 | 0 | 0 | 0 | 50µM
CN1CCN(C(=O)/C=C/c2ccccc2)CC1 | 0 | 0 | 0 | 0 | ?
Cc1noc(C)c1C(=O)N1CCC[C@@]2(CCN(Cc3cc(C(F)(F)F)cc(C(F)(F)F)c3)C2)C1 | - | - | - | - | 0[12.7 µM]
Cc1ccc(Cn2cc3c(n2)-c2c(oc(C(=O)Nc4ccc(F)cc4F)c2C)CC3)cc1 | 0 | - | 0 | 0 | 0
O=C(CC(c1ccccc1)c1ccccc1)Nc1ccc(Cl)cn1 | 0 | - | 0 | 0 | 0
COc1ccc(C(=O)Nc2nc3ccccc3[nH]2)cc1S(=O)(=O)N1CCOCC1 | 0 | 0 | 0 | ? | 0
CC(C)C[C@@H](CN)NC(=O)c1nc[nH]c1C(=O)N[C@@H](Cc1ccccc1)C(=O)CNC[C@H](C)NC(=O)c1nc[nH]c1C(=O)N[C@@H](CC(C)C)C(=O)O | 56µM | - | 0 | - | -
CCOc1ccc(-c2cc(NC(=O)Nc3ccccc3Cl)c(C(=O)OC)s2)cc1 | 0 | - | 0 | 0 | 0
Cc1noc(C)c1COC(=O)c1cc2c3ccccc3n(C)c2s1 | 0 | 0 | 0 | 0 | 40µM
CC(=O)OCC1=C(C(=O)O)N2C(=O)C(NC(=O)c3ccc(COc4cccc(Cl)c4Cl)o3)C2SC1 (centres undefined) | ? | ? | 0 | 50.1µM | 31.6µM
Cc1ccc(CNC(=O)c2cc3c(s2)-c2ccccc2SC3)cc1 | 0 | - | 0 | 0 | 0
CCOCCn1c(N2CCCC2)nc2c1c(=O)n(C)c(=O)n2C | 0 | 0 | 0 | 0 | 71µM
COc1cccc(CNc2ccc(S(N)(=O)=O)cc2)c1OCc1ccccc1F | 0 | 0 | 0 | 0 | 0
CCOc1ccccc1Oc1coc2cc(OCC(=O)O)ccc2c1=O | 0 | ? | 0 | 0 | 14.1µM

From PubChem BioAssay
